The list is not random: actives were taken first. Their share in the collection is about 19%.
KB-3-1 tox = qHTS assay for MDR1-selective chemotherapeutics: Primary screen using the parental adenocarcinoma cell KB-3-1. 1.4% of 400,000 active. KB-3-1 viability, CellTiter-Glo ATP luminescence, 72 h. Potency, µM (top dose mostly 46.1 µM), hits mostly cytotoxic; also: nearly all actives have a fitted effect of over 60% in size
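KB-3-1 cells, DMEM (no phenol red) + 10% FBS; compound by pin transfer, 72 h, 37 °C. Readout: CellTiter-Glo luminescence after 10 min. Data normalized, curve-fitted.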
TDP1 cell CPT = qHTS for Inhibitors of human tyrosyl-DNA phosphodiesterase 1 (TDP1): qHTS in cells in presence of CPT; chicken DT40 Tdp1-/-;hTDP1 cells + 20 nM CPT, ATP luminescence, 48 h; Potency, µM (titrated, usually from 46.2 µM), for inactives: at the top dose activity change, negative = growth inhibition, hits mostly inhibitors; 12% of 420,000 active; AID 686979, 2013; also: nearly all actives have a fitted effect of over 55% in size
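Cell growth measured by CellTiter-Glo luminescence after a minimum 48 h, 37 C compound exposure with 20 nM CPT in Tdp1-knockout DT40 cells stably expressing hTDP1, seeded 400/well; qHTS titration format.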
DT40 TDP1 no CPT = qHTS for Inhibitors of human tyrosyl-DNA phosphodiesterase 1 (TDP1): qHTS in cells in absence of CPT; 15% of 420,000 active; DT40 Tdp1-/- hTDP1 cells, no CPT, ATP luminescence, 48 h; AID 686978, 2013; Potency, µM (top dose mostly 46.2 µM), inactives show at the top dose activity change, negative = growth inhibition, hits mostly inhibitors; also: nearly all actives have a fitted effect of over 55% in size
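Camptothecin absent (DMSO only). Human TDP1-complemented DT40 knockout cells, 400 cells/well, 37 °C for minimum 48 hr; ATP measured via CellTiter-Glo, 30 min dark incubation, luminescence.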
HT1080 IDH1KD tx = qHTS for induction of synthetic lethality in tumor cells producing 2HG: qHTS for the HT-1080-IDH1KD cell line; 2% of 360,000 active; Potency, µM (highest dose often 46.1 µM), for the others: at the top dose activity, negative = toxicity, hits mostly cytotoxic; AID 686971, 2013; HT-1080 IDH1 knockdown viability, ATP luminescence, 48 h;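 also: 0% = DMSO wells and -100% = cell-free medium wells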
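% activity derives from luminescence (CellTiter-Glo), normalised to DMSO and no-cell wells. HT-1080-IDH1KD cells, 750/well, had 48 h compound exposure at 37 °C.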
KB-V1 cytotox = qHTS assay for MDR1-selective chemotherapeutics: Primary screen using the drug-selected MDR subline cells KB-V1; 3.4% of 400,000 active; KB-V1 MDR cells viability, CellTiter-Glo, 72 h; Potency, µM (highest dose often 46.1 µM), hits mostly cytotoxic; also: nearly all actives have a fitted effect of over 60% in size
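Readout: CellTiter-Glo luminescence, 10 min after addition. Cells: KB-V1 MDR subline, 72 h at 37 degrees C with compound. Analysis: corrected, normalized data fitted to concentration-effect curves.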
HT1080-NT tox = qHTS for induction of synthetic lethality in tumor cells producing 2HG: qHTS for the HT-1080-NT fibrosarcoma cell line; HT-1080-NT fibrosarcoma viability, CellTiter-Glo ATP luminescence, 48 h; Potency, µM (top dose mostly 46.1 µM), for inactives: at the top dose activity, negative = less viability, most hits filed as cytotoxic; 1.6% of 360,000 active;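 also: NT is the 2HG producing partner of a matched IDH1 knockdown line; 0% = DMSO-treated cells and -100% = media-only wells without cells; nearly all actives have a fitted effect of over 55% in size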
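Viability by CellTiter-Glo luminescence after 48 h compound exposure at 37C of HT-1080-NT cells (750/well, RPMI, 5% FBS). % activity scaled between DMSO wells and medium-only wells, then curve-fitted and categorized by curve class.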
Starred values were filed as active, the others as inactive; i = inactive; u = inconclusive; x = not tested or not shown; [ ] = another dose, or the depositor's remark. Calls follow the shape of the dose curve; as a rule, active = well fitted curve in the direction sought with a large enough effect; inconclusive = small, poorly fitted or top-dose-only effect, or another doubt; inactive = no such curve, though single readings can be large; an effect the other way counts as inactive or inconclusive. Unless noted, % is scaled to controls: 0 for no effect and ±100 for the full control effect; potency is read from the fitted curve at half-maximal effect.

SMILES	KB-3-1 tox	TDP1 cell CPT	DT40 TDP1 no CPT	HT1080 IDH1KD tx	KB-V1 cytotox	HT1080-NT tox
CCC(C)(C)n1nnnc1C(c1cc2cc(OC)c(OC)cc2[nH]c1=O)N1CCc2ccccc21 (centres undefined)	i	20µM*	u	u	i	u
COc1ccc(C(=O)O)cc1Nc1nc2ccc(C)cc2n2cnnc12	i	-25%	u	x	i	x
Cc1cccc(CN2C(=O)c3ccccc3Sc3ccc(C(=O)N4CCCC4)cc32)c1	u	u	u	x	i	x
CCc1ccccc1NC(=O)Cn1cccc1C1=NC(c2ccccc2)CO1 (centres undefined)	i	-1%	-3%	16µM*	u	u
CCN(CCO)C(=O)c1ccc2nc(Cc3ccc(OC)cc3)oc2c1	i	-2%	-17%	-1%	i	4%
CCOc1ccc(N2CC(C(=O)NCCCc3ccccc3)CC2=O)cc1 (centres undefined)	x	-3%	-22%	1%	x	0%
O=C(Cc1ccccc1)NC(Nc1cccc2ccccc12)C(Cl)(Cl)Cl (centres undefined)	i	u	26µM*	-3%	i	0%
O=C1c2c(Cl)c(Cl)c(Cl)c(Cl)c2C(=O)N1c1nccs1	i	u	u	6%	i	6%
CC(=NNc1nc2ccccc2s1)c1ncccn1	2.3µM*	-76%	0.021µM*	1.2µM*	1.3µM*	u
COc1ccc(-c2cn3nc(N4CCCC(C(=O)Nc5cccc(OC)c5)C4)sc3n2)cc1 (centres undefined)	i	21µM*	23µM*	x	i	x
COc1ccc(C)cc1N1C(=N)/C(=C2/Nc3ccccc3S2)C(c2ccccc2)C1=O (centres undefined)	u	6.5µM*	3.7µM*	-11%	21µM*	-14%
COC(=O)[C@@]12C[C@@H](CC(=O)NCc3cccc4ccccc34)C(=O)N(CCc3ccc(OC)c(OC)c3)C1=CCC(C)(C)C2	u	u	u	-24%	23µM*	u
COCCN(CC(=O)Nc1cccc(C)c1C)C(=O)c1cc2c(s1)CCC2	i	6%	-5%	0%	7.3µM*	0%
CCn1nc(C)c(Br)c1C(=O)Sc1ccccc1Cl	i	3.7µM*	4.6µM*	u	i	16µM*
O=C(CSc1nnc(-c2cccs2)o1)Oc1ccccc1Cl	i	-15%	-1%	x	u	x
C/C(=C\C(=S)Nc1ccccc1)Nc1cccc2ccccc12	i	u	23µM*	1%	i	2%
CCOC(=O)c1c(NC(=O)C2COc3ccccc3O2)sc(C(C)=O)c1C (centres undefined)	i	7.3µM*	6.5µM*	1%[9.24 µM]	i	-18%
CCOc1ccccc1NC(=O)n1ncc2cc(Cl)ccc21	i	-14%	u	x	i	x
O=C(NCCC1CCCCN1S(=O)(=O)c1ccc(F)cc1)C(=O)Nc1ccccc1F (centres undefined)	i	u	26µM*	-2%	i	0%
COc1ccc(CC(=O)Nc2ccccc2-c2ccccc2)cc1OC	u	16µM*	21µM*	-9%	15µM*	-7%
CCOc1ccc(Cl)cc1-c1cc(C(=O)Nc2cc(OC)ccc2OC)[nH]n1	i	u	23µM*	7%	i	u
Cc1ccc(NC2=CC(=O)CC(c3ccccc3)C2)cc1 (centres undefined)	u	2.9µM*	3.7µM*	2.9µM*	u	2.9µM*
O=C(CNC(=O)c1ccccc1Cl)OCc1cc(=O)n2ccsc2n1	i	19%	1%	x	i	x
CC1CCCC(C)N1C(=O)Cn1cc(C#N)c2ccccc21 (centres undefined)	i	-5%	-19%	1%	i	1%
O=[N+]([O-])c1cc(/C=N/Nc2nc(N3CCCCC3)nc(N3CCCCC3)n2)ccc1O	i	14%	u	11%	i	23%
SMILES	KB-3-1 tox	TDP1 cell CPT	DT40 TDP1 no CPT	HT1080 IDH1KD tx	KB-V1 cytotox	HT1080-NT tox
O=C(CCCn1c(=O)c2cccn2c2cccnc21)Nc1ccccc1Br	x	-14%	u	x	x	x
O=C1c2cccc(OCc3ccc(F)cc3)c2CCN1Cc1ccc(F)cc1	2.9µM*	u	12µM*	u	3.3µM*	-28%
O=C(CSCc1c(Cl)cccc1Cl)Nc1ccc2c(c1)OCCO2	u	-23%	u	-6%	10µM*	4%
Cc1cc(C)c(S(=O)(=O)NCC(c2cccs2)S(=O)(=O)c2ccccc2)c(C)c1 (centres undefined)	x	1.2µM*	4.1µM*	x	x	x
C/C(Cl)=C/Cn1c(SCC(C)C)nc2c1c(=O)[nH]c(=O)n2C	i	u	8.2µM*	0%	i	1%
CCCS(=O)(=O)NC(=O)C1(C)CCN(C(=O)/C=C/c2ccccc2)C1 (centres undefined)	i	-15%	-2%	21%	i	u
CSc1ccc(S(=O)(=O)N2CCC(C(=O)NCc3ccccn3)CC2)cc1	i	-4%	-2%	11%	u	4%
COc1ccc(C(=O)N2CCCC(C)(C(=O)NS(=O)(=O)C3CC3)C2)c(OC)c1 (centres undefined)	i	2.1µM*	3.7µM*	1%	i	21%
COc1cccc(OCc2cc(=O)n3cc(C)sc3n2)c1	i	-25%	u	x	i	x
COc1ccc(-c2cnnc(N/N=C/c3ccc(O)c(OC)c3)n2)cc1	4.1µM*	5.2µM*	5.2µM*	5.2µM*	5.8µM*	u
CNc1nc(-c2ccc3c(c2)CCN3C(=O)c2ccc(F)cc2)cs1	i	u	u	-4%	u	-8%
CC(C)NC(=O)N1CC[C@@]2(CCCN(S(=O)(=O)c3ccccc3)C2)C1	x	14%	-14%	x	x	x
COC(=O)c1ccc(C(=O)NN)cc1	i	1%	0%	6%	i	1%
CC(C)CNC(=O)C1=CC(c2ccc3c(c2)OCO3)=NS(=O)(=O)N1C	i	-28%	-16%	x	i	x
C[C@@H]1CCCCO[C@@H](CN(C)C(=O)C2CCCCC2)[C@@H](C)CN([C@H](C)CO)C(=O)c2cc(NC(=O)NC3CCCCC3)ccc2O1	i	23µM*	u	-3%	i	-4%
Cc1nc2ccc(S(=O)(=O)Nc3cccc(-c4nc5cccnc5s4)c3C)cc2s1	i	u	26µM*	-3%	i	-16%
Cn1c(=O)n(C)c2cc(N3CCOCC3)c(NS(=O)(=O)c3ccc(F)cc3)cc21	i	u	u	x	i	x

High-throughput results: PubChem, National Center for Advancing Translational Sciences (NCATS)
